A number with no mark means an inactive call.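 Rule for the calls: active = AUC reduced over 20% with Padj below 0.05 in at least 2 of 3 replicates; inactive = otherwise.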

From the supplement of paper PMC12669032 come the findings set out here.

The assay concerns Parabacteroides merdae. The experiment in a line: growth AUC relative to DMSO control (median of replicates) (fraction); higher = more growth (less inhibition), active = hit call of the paper. Particulars: 20 µM; 24 h. In a few lines:
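Gut bacterial monocultures were grown anaerobically at 37 °C in mGAM, starting at OD600 0.05, with 20 µM compound (1% DMSO) in round-bottom 96-well plates under pierced gas-permeable seals. OD600 was read hourly for 24 h. Area under the growth curve (minimum OD set to 0) was normalised to the plate median of DMSO controls, or to row and column medians on the industrial chemical plate. The value is the median of three biological replicates grown on separate days.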
As for `CN(C)C(=O)Nc1ccc(Cl)c(Cl)c1`, the “growth AUC” value was 0.907.
As for `CCOC(=O)C1CC(=O)C(=C(O)C2CC2)C(=O)C1` (centres undefined), the figure is 1.03.
On to `COC(=O)C(C)Oc1ccc(Cl)cc1C` (centres undefined), for which the “growth AUC” value was 1.05.
Regarding `FC(F)(F)C(=NOCC1OCCO1)c1ccc(Cl)cc1`, the “growth AUC” value is 1.03.
As for `NC(=S)Nc1cccc2ccccc12`, the figure is 0.915; as for `CC(C)c1cc(Oc2ccccc2)cc(C(C)C)c1NC(=S)NC(C)(C)C`, 0.957.
For the molecule `O=[N+](Nc1ccccc1)c1ccccc1`, the “growth AUC” value is 0.986.
As for `Cc1[nH]n(C)c(=O)c1C(=O)c1ccc(C(F)(F)F)cc1S(C)(=O)=O`, the figure is 0.974.
The result for `O=C=NC1CCC(CC2CCC(N=C=O)CC2)CC1` (centres undefined) reads 1.02; that for `CCc1cccc(C)c1N(COC(C)C)C(=O)CCl`, 0.982; that for `O=C(Nc1ccc(Cl)cc1C(O)c1ccccc1)c1ccncc1` (centres undefined), 0.979.
As for `CNC(=O)Nc1nc2ccccc2s1`, the figure is 1.03.
For the molecule `CC(C)CNC(=O)N1CCNC1=O`, the “growth AUC” value is 1.01.
The result for `C/C=C/C(=O)Oc1c(C(C)CCCCCC)cc([N+](=O)[O-])cc1[N+](=O)[O-]` (mixture of isomers) reads 0.00823 (active); that for `CCOC(=O)NCCOc1ccc(Oc2ccccc2)cc1`, 0.974.
As for `NC(=O)Cc1cccc2ccccc12`, the figure is 1.01; as for `NS(=O)(=O)[O-].[NH4+]`, 1.06.
The result for `COC(=O)c1ccc(C(=O)OC)cc1` reads 0.993; that for `Nc1cc(Cl)nc(C(=O)O)c1Cl`, 1.02.
In the case of `CCc1cccc(C)c1N(C(=O)C(=O)O)[C@@H](C)C(=O)O`, the “growth AUC” value was 1.03.
For `O=S(=O)(Oc1ccc(Cl)cc1)c1ccccc1`, the “growth AUC” value is 0.957.
As for `Oc1ccc2nc(-c3cscn3)[nH]c2c1`, the figure is 0.958; as for `COC(=O)c1csc(C)c1S(=O)(=O)NC(=O)n1nc(OC)n(C)c1=O`, 0.99; as for `CCCCOCN(C(=O)CS(=O)(=O)[O-])c1c(CC)cccc1CC.[Na+]`, 0.962.
As for `O.O.O=[N+]([O-])c1ccc([O-])cc1.[Na+]`, the figure is 0.994; as for `COCC(=O)N(c1c(C)cccc1C(=O)O)C(C)C(=O)O` (centres undefined), 0.989; as for `O=C(O)COc1ccc(Cl)cc1CO`, 0.978.
As for `CCOc1ccc2c(c1)C(C)=CC(C)(C)N2`, the figure is 1.01; as for `CC(C)CCCCCOC(=O)C(C)Oc1ccc(Cl)cc1Cl` (centres undefined), 0.9.
With `[S]`, the “growth AUC” value was 1.
Consider `CCCC(C)(C)C(=O)Nc1ccc(Cl)cc1`, for which the “growth AUC” value was 0.949.
As for `CSc1nnc(C(C)(C)C)c(=O)n1/N=C/C(C)C`, the figure is 1.02; as for `O=C(O)CCCc1c[nH]c2ccccc12`, 0.984.
The result for `C=C1C[C@]23C[C@@]1(O)CC[C@H]2[C@@]12C=C[C@H](O)[C@@](C)(C(=O)O1)[C@H]2[C@@H]3C(=O)O` reads 0.995; that for `Nc1ccc(S(=O)(=O)Nc2nccs2)cc1`, 1.03; that for `CCCCCCCCCC[N+](C)(C)Cc1ccccc1.[Cl-]`, 0.91.
On to `CN1CCC[C@H]1c1cccnc1`, for which the “growth AUC” value was 0.993.
The result for `O=C1NCCN1` reads 1.04; that for `O=C(O)COc1cccc(Cl)c1Cl`, 0.986.
